Several values for one entry are separate records, joined by “and”; a condition that tells them apart may be missing. Identical values can stand only once. Inconclusive results are not listed. The source holds several records for some structures; these can differ, active in one and inactive in another. Activity calls are given as the source filed them. The call rests on the fitted dose curve; in most records, active means well fitted inhibition curve with a large enough effect in the repeat runs; inconclusive means weak or mixed curves, or effect the other way; inactive means no such curve, though single readings can be large or run the other way.
biological target: Nuclear receptor ROR-gamma (Homo sapiens) (UniProt P51449); assay: qHTS assay to identify small molecule antagonists of the retinoid-related orphan receptor gamma (ROR-gamma) signaling pathway (AID 1159521; further: nearly all actives have a fitted effect of over 50% in size; on activity change, negative = inhibition: top concentration of the series differs between compounds); conditions: Tet-on RORgamma CHO cells, RORE-luciferase, 16 h; series mostly up to 92.4 µM; activity change, negative = inhibition: at the top concentration
Text: U.S. Tox21 Program National Center for Advancing Translational Sciences [NCATS] NIH Chemical Genomics Center [NCGC] U.S. Environmental Protection Agency [EPA] National Institutes of Environmental Health Sciences [NIEHS] National Toxicology Program [NTP] U.S. Food and Drug Administration [FDA] Tox21 Assay Overview: Nuclear steroid hormone receptors are involved in many biological processes including inflammatory responses, cell proliferation, and apoptosis. Environmental factors or compounds disrupting these nuclear receptor pathways and gene expression may promote susceptibility to immunotoxicants and autoimmune diseases. One important group of these expression factors are the retinoid-related orphan receptors. To assess compounds that may interfere with the retinoid-related orphan receptor gamma (ROR-gamma) transcription factor, a cell-based luciferase assay was used. The CHO cell-based assay utilizes a TET-inducible ROR expression factor and ROR response element-LUC reporter gene. Reporter gene activity was induced using Doxycycline Hyclate and measured after 16 hr incubation. Tet-on ROR gamma CHO cells were used to screen against the Tox21 10K compound library for ROR gamma antagonists by quantification of decreased reporter gene activity in terms of decreased luminescence.
Tox21 Assay Protocol Summary: Tet-on ROR gamma CHO cells were dispensed at 1,000 cells in 4 uL of culture medium per well into white wall/solid bottom 1536-well plates using a Multidrop Combi (Thermo Scientific, Waltham, MA) dispenser. Following incubation at 37 C and 5% CO2 for 4 hr, 23 nL of compounds dissolved in DMSO, positive controls or DMSO only were transferred by a Pintool station (Kalypsys, San Diego, CA) and after 2 hr incubation at 37 C, one ul of 1 uM (final concentration) of Doxycycline Hyclate was added to all the wells by using a Flying Reagent Dispenser (FRD) (Aurora Discovery, San Diego, CA). After 16 hr incubation at 37 C and 5% CO2, 5 uL of ONE-Glo reagent (Promega Corporation, Madison, WI) was added to each assay plate using FRD. After 30 min incubation at room temperature, luminescence was quantified on a ViewLux plate reader (Perkin Elmer, Waltham, MA).
On the % scale 0 is the no-effect control and ±100 the full control effect; potency means the concentration at half of the fitted maximal effect.

| Compound | Potency | activity change, negative = inhibition |
| --- | --- | --- |
| CCn1c2ccccc2c2cc(N)ccc21 | 19.1 µM (active) | – |
| CO[Si](OC)(OC)c1ccccc1 | – | -3.56% (inactive) |
| O=C1OC2(c3ccc(O)cc3Oc3cc(O)ccc32)c2ccccc21 | inactive | – |
| Cc1cccc2n[nH]nc12 | inactive | – |
| O=C(O)c1cn(-c2ccc(F)cc2)c2cc(N3CCNCC3)c(F)cc2c1=O | inactive | – |
| NC(N)=NC(=O)Cc1c(Cl)cccc1Cl | – | -7.23% [at 42.5 µM] (inactive) |
| COc1nc(C)nc(Cl)c1NC1=NCCN1 | – | -10.7% [at 42.5 µM] (inactive) |
| O=C(Oc1ccccc1)c1ccccc1O | inactive | – |
| C/C=C/c1ccc(OCC)c(O)c1 | inactive | – |
| O=C1CC2(CCCC2)CC(=O)N1CCCCN1CCN(c2ncccn2)CC1 | 27.3 µM (active) and inactive | – |
| O=C(O)CP(=O)(O)O | – | 14% [at 42.5 µM] (inactive) |
| CCCCCC(=O)O[C@]1(C(C)=O)CC[C@H]2[C@@H]3CCC4=CC(=O)CC[C@]4(C)[C@H]3CC[C@@]21C | 27.1 µM (active) and 23.7 µM (active) | – |
| COC(=O)[C@H]1[C@H]2C[C@@H]3c4[nH]c5cc(OC)ccc5c4CCN3C[C@H]2C[C@@H](OC(=O)c2cc(OC)c(OC)c(OC)c2)[C@@H]1OC | 30.6 µM (active) and 28.1 µM (active) | – |
| c1ccc2c(c1)CCCC2C1=NCCN1 (stereo not given) | – | 29.7% [at 42.5 µM] (inactive) |
| CCC(C)(C)C(=O)O[C@H]1C[C@@H](C)C=C2C=C[C@H](C)[C@H](CC[C@@H]3C[C@@H](O)CC(=O)O3)[C@H]21 | 3.86 µM (active) and 841 nM (active) | – |
| O=C1NCC2(CCN(CCc3ccccc3)CC2)O1 | – | 14.1% [at 42.5 µM] (inactive) |
| CC(=O)CC(C)=O | – | 0.283% (inactive) |
| COc1ccc(Cc2cnc(N)nc2N)cc1OC | – | -14.2% [at 42.5 µM] (inactive) |
| CC(C)(C)NCC(O)c1cc(O)cc(O)c1 (stereo not given) | – | 4.31% [at 42.5 µM] (inactive) |
| C=C(C)C1CC=C(C)C(OC(C)=O)C1 (stereo not given) | inactive | – |

| Compound | Potency | activity change, negative = inhibition |
| --- | --- | --- |
| CC(=O)OCCOCCOCCOC(C)=O | inactive | – |
| CCCNC(C)C(=O)Nc1ccccc1C (stereo not given) | – | 29.3% [at 42.5 µM] (inactive) |
| CCCC(=O)c1ccccc1 | – | -2.57% (inactive) |
| CC(=O)Nc1ccc(C(=O)CCl)cc1 | inactive and 13.7 µM (active) | – |
| CC1=C(C=O)C(C)(C)CC=C1 | – | 0.34% (inactive) |
| NCCO | inactive | – |
| CNC1(C)C2CCC(C2)C1(C)C (stereo not given) | – | 22.6% [at 42.5 µM] (inactive) |
| Clc1ccc2c(c1)C(N1CCNCC1)=Nc1ccccc1O2 | – | -19.7% [at 42.5 µM] (inactive) |
| C=C(C)C(=O)O | inactive | – |
| Nc1cc(S(=O)(=O)O)cc2cc(S(=O)(=O)O)cc(O)c12 | inactive and 30.6 µM (active) | – |
| CCC(=O)/C=C/C1C(C)=CCCC1(C)C (stereo not given) | – | 0.973% (inactive) |
| C=CC(=O)OCCCCCCCC | – | -1.59% (inactive) |
| CC[C@H]1CN2CCc3cc(OC)c(OC)cc3[C@@H]2C[C@@H]1C[C@H]1NCCc2cc(OC)c(OC)cc21 | 173 nM (active) and 750 nM (active) | – |
| Cc1occc(=O)c1OC(=O)C(C)C | – | -19.2% (inactive) |
| CCCCCCCCCCCCc1ccccc1O | 67.7 µM (active) and 24.3 µM (active) | – |
| CC(=O)C1=C(C)[C@@H]2C[C@@]3(C1)[C@H](C)CC[C@H]3C2(C)C | inactive | – |
| CC(=O)OCC1=C(C(=O)O)N2C(=O)[C@@H](NC(=O)Cc3cccs3)[C@H]2SC1 | – | 1.39% [at 42.5 µM] (inactive) |
| CCN(CC)C(=O)Nc1ccc(OCC(O)CNC(C)(C)C)c(C(C)=O)c1 (stereo not given) | – | -3.11% [at 42.5 µM] (inactive) |
| Cc1cccc([N+](=O)[O-])c1C(=O)O | – | 42.7% (inactive) |
| CCOC(=O)C(C)C(C)=O (stereo not given) | – | 2.62% (inactive) |

Source: PubChem BioAssay (Tox21)
